# In the supplement of paper PMC11150407:
# The campaign covered roughly 2,100 compounds. About 180 (8.6%) showed an effect of 50% or more. What follows is part of a selection rich in strong results, with near analogues and random picks from the rest.
# Tested on: MOLM1 and UCSD/AML1 (averaged)
# Assay: cell viability relative to DMSO control (POC); higher = less growth inhibition
# Settings: 1 µM; 72 h
# Description: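 Primary viability screen in the 3q26 EVI1-high AML cell lines MOLM1 and UCSD/AML1 (1.5e3 cells/well, 384-well), compounds at 1 uM for 72 h. ATP CellTiter-Glo read-out given as percent of viable cells over DMSO control (POC), averaged over duplicates. DMSO was the negative control and 5 uM etoposide the positive control. This mapping covers the MicroSource Spectrum and Selleck anticancer libraries (drug names).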
row,Compound,cell viability
1,CCCCCCCCCc1ccc(O)cc1,105%
2,"CC1(C)C(=O)[C@@H]2O[C@@H]2[C@@]2(C)C1C[C@@H](O)[C@]1(C)C2CC[C@@]2(C)[C@H](c3ccoc3)OC(=O)C3OC321 (stereo partly drawn) [1,2alpha-EPOXYDEACETOXYDIHYDROGEDUNIN]",91.4%
3,CCCCCCCCCCCCCCCC[n+]1ccccc1,62.3%
4,N#C/C(=C\c1ccc(O)cc1)C(=O)O [alpha-CYANO-4-HYDROXYCINNAMIC ACID],113%
5,c1ccc(/N=N/c2ccccc2)cc1,96.4%
6,COC(=O)NC(=S)Nc1ccccc1NC(=S)NC(=O)OC,116%
7,C[C@H]1C(=O)O[C@@H]2CCN3CC=C(COC(=O)[C@](C)(O)[C@]1(C)O)[C@H]23,103%
8,CC1=C2C(=CO[C@H](C)[C@H]2C)C(O)=C(C(=O)O)C1=O,104%
9,O=C1C=C2C(=CCOC2O)O1 (stereo not drawn),1.61%
10,CC(O)(CS(=O)(=O)c1ccc(F)cc1)C(=O)Nc1ccc(C#N)c(C(F)(F)F)c1 (stereo not drawn) [Bicalutamide (Casodex)],101%
11,N#Cc1c(Cl)c(Cl)c(Cl)c(C#N)c1Cl,1.55%
12,CN1C[C@H](C(=O)N[C@]2(C)O[C@@]3(O)[C@@H]4CCCN4C(=O)[C@H](Cc4ccccc4)N3C2=O)C=C2c3cccc4[nH]cc(c34)C[C@H]21,48.2%
13,COc1cc2c(cc1OC)[C@@H]1C(=O)c3ccc(OC)c(CC=C(C)C)c3O[C@@H]1CO2,103%
14,COc1cc2c(cc1O)CCN[C@@H]2C,112%
15,C[C@@H]1C[C@H](O)[C@@]2(O)[C@]13CC(=O)OC[C@@]2(C)[C@@](C)(O)C(=O)C3,92.3%
16,CC(C)=CCCC1(C)C=Cc2c(O)c3c(c(CC=C(C)C)c2O1)OC12C(=CC4CC1C(C)(C)OC2(C/C=C(/C)C(=O)O)C4O)C3=O (stereo not drawn),99.7%
17,CNC1CC(N)C(O)C(OC2OC(CO)C(O)C3OC4(OC(C(N)CO)C(O)C(O)C4O)OC23)C1O (stereo not drawn),103%
18,C[C@@H](N)[C@@H](O)c1ccccc1,106%
19,COC(=O)C(c1ccccc1)C1CCCCN1 (stereo not drawn),89.3%
20,C[C@@H]1O[C@@H](O[C@H]2CC[C@]3(C=O)[C@H]4CC[C@]5(C)[C@@H](C6=CC(=O)OC6)CC[C@]5(O)[C@@H]4CC[C@]3(O)C2)[C@H](O)[C@H](O)[C@H]1O,1.83%

row,Compound,cell viability
1,CCN1C[C@]2(OC(=O)c3ccccc3NC(C)=O)CC[C@H](OC)[C@@]34[C@@H]2C[C@@H]([C@@H]13)[C@@]1(O)C[C@H](OC)[C@H]2C[C@@H]4[C@]1(O)[C@H]2OC,96.8%
2,C[CH2][Hg][S]c1ccccc1C(=O)[O-].[Na+],99.6%
3,C#CCOS(=O)OC1CCCCC1Oc1ccc(C(C)(C)C)cc1 (stereo not drawn),89.9%
4,O=C(O)CC[N+](=O)[O-] [BOVINOCIDIN (3-nitropropionic acid)],94.6%
5,COc1c2c(cc3c1OCO3)CCN(C)C2,119%
6,"C[C@@H]1C(=O)O[C@H]2[C@H]1CC[C@@]1(C)C=CC(=O)[C@@]3(C)O[C@@]213 [EPOXY (4,5alpha)-4,5-DIHYDROSANTONIN]",95.7%
7,O=C1CCC[C@@H]2[C@H]3C[C@@H](CN12)[C@@H]1CCCCN1C3.[O-][Cl+3]([O-])([O-])O,95.6%
8,CC(=O)O[C@H]1C[C@@H](OC(C)=O)C(C)(C)C2C[C@@H](OC(C)=O)[C@]3(C)C(CC[C@@]4(C)[C@H](c5ccoc5)C(=O)[C@H]5O[C@]543)[C@]21C (stereo partly drawn),85.4%
9,COc1cc(OC)c2c(c1)O[C@H](c1ccc(OC)c(OC)c1)[C@@H](O)C2,100%
10,C/C=C(\C)C(=O)O[C@H]1C[C@@H](OC(C)=O)[C@@]2(C(=O)OC)CO[C@H]3[C@@H](O)[C@@](C)([C@]45O[C@@]4(C)[C@H]4C[C@@H]5O[C@@H]5OC=C[C@@]54O)[C@H]4[C@]1(CO[C@]4(O)C(=O)OC)[C@@H]32,97.3%
11,COC(=O)C1=CCCN(C)C1,98.5%
12,CC1(C)C2CC(=O)[C@]3(C)C(CC[C@@]4(C)[C@H](c5ccoc5)OC(=O)[C@H]5O[C@]543)[C@@]2(C)C(=O)C[C@H]1O (stereo partly drawn),87.6%
13,COP(N)(=O)SC (stereo not drawn),111%
14,C[C@@H]1C[C@@H]([C@H](O)CC2CC(=O)NC(=O)C2)C(=O)[C@@H](C)C1,18.4%
15,C[C@H]1O[C@H](O[C@H]2[C@H](O)[C@@H](O)[C@@H](O)[C@H](O)[C@@H]2O)[C@@H](N)C[C@@H]1NC(=N)C(=O)O,103%
16,C[C@H]1CC[C@]2(NC1)O[C@H]1C[C@H]3[C@@H]4CC[C@H]5C[C@@H](O)CC[C@]5(C)[C@H]4CC[C@]3(C)[C@H]1[C@@H]2C,93.3%
17,CCC(C)C(=O)O[C@@H]1C[C@@]2(C)[C@H](c3ccoc3)OC(=O)CC23OC2(C)O[C@]14[C@]1(C)[C@@H](CC(=O)OC)C5(C)CC1(O)[C@](O)(C5OC(=O)C1(C)OC1C)[C@@H](OC(C)=O)[C@]34O2 (stereo partly drawn),95.6%
18,c1cncc([C@@H]2CCCCN2)c1,107%
19,C[C@]12C=CC(=O)C=C1CC[C@@H]1[C@@H]2CC[C@]2(C)C(=O)CC[C@@H]12,101%
20,CSc1nc(NC(C)C)nc(NC(C)C)n1,102%

row,Compound,cell viability
1,C=C(C)[C@H]1Cc2c(ccc3c(=O)c4c(oc23)COc2cc(OC)c(OC)cc2-4)O1,106%
2,CNC(C)[C@H](O)c1ccccc1 (stereo partly drawn),93.6%
3,C[C@@H]1CC[C@@]2(OC1)O[C@H]1[C@@H](O)[C@H]3[C@@H]4CC[C@H]5C[C@@H](O[C@@H]6O[C@H](CO)[C@H](O[C@@H]7O[C@H](CO)[C@@H](O)[C@H](O[C@@H]8OC[C@@H](O)[C@H](O)[C@H]8O)[C@H]7O[C@@H]7O[C@H](CO)[C@H](O)[C@H](O[C@@H]8O[C@H](CO)[C@@H](O)[C@H](O)[C@H]8O)[C@H]7O)[C@H](O)[C@H]6O)[C@H](O)C[C@]5(C)[C@H]4CC[C@]3(C)[C@H]1[C@@H]2C,92.7%
4,CC1CC(Cl)CCC1C(=O)OC(C)(C)C (stereo not drawn),102%
5,Cc1[nH]c2ccccc2c1CN(C)C,109%
6,CCC12C=CCN3CC[C@@]4(c5ccc(OC)cc5N(C)[C@H]4[C@@](O)(C(=O)OC)[C@@H]1OC(C)=O)[C@@H]32 (stereo partly drawn),94%
7,Cc1nccc2c1[nH]c1cc(O)ccc12,81%
8,C[N+]1(C)CCc2cc3c(cc2[C@H]1[C@@H]1OC(=O)c2c1ccc1c2OCO1)OCO3,104%
9,"CC(=O)C1CCC2C3CCC4C[C@H](O)CCC4(C)C3C[C@H](O)C12C (stereo partly drawn) [DIHYDROXY (3alpha,12alpha)PREGNAN-20-ONE]",105%
10,Cc1ccc(O)cc1.Cc1cccc(O)c1.Cc1ccccc1O,98.6%
11,C/C(=C\c1csc(C)n1)[C@@H]1C[C@@H]2O[C@]2(C)CCC[C@H](C)[C@H](O)[C@@H](C)C(=O)C(C)(C)[C@@H](O)CC(=O)O1 [Epothilone B (EPO906)],13.4%
12,COc1ccc2c(c1OC)C(=O)O[C@H]2[C@H]1c2cc3c(cc2CCN1C)OCO3,93.9%
13,CC(=O)O[C@H]1C[C@@H]2CC[C@@H]3[C@H](CC[C@@]4(C)[C@H]3C[C@H]([N+]3(C)CCCCC3)[C@@H]4OC(C)=O)[C@@]2(C)C[C@@H]1[N+]1(C)CCCCC1,88.6%
14,CC(=O)O[C@@H]1[C@H]2CC[C@H]3[C@@](C)(O)[C@@H]4C[C@H](O)C(C)(C)[C@@]4(O)[C@H](O)C[C@@]13C[C@@]2(C)O,100%
15,C/C(=C\c1csc(C)n1)[C@@H]1C[C@@H]2O[C@@H]2CCC[C@H](C)[C@H](O)[C@@H](C)C(=O)C(C)(C)[C@@H](O)CC(=O)O1 [Epothilone A],18.5%
16,COc1cc2c(c(OC)c1OC)-c1ccc(OC)c(=O)cc1[C@@H](NC(C)=O)CC2,6.75%
17,COc1ccc2c(c1OC)C(=O)O[C@@H]2[C@H]1c2cc3c(cc2CCN1C)OCO3,88%
18,O=C(O)Cc1cnc[nH]1,101%
